Assay results taken from PubChem BioAssay (Tox21).
Inconclusive results are not listed. Calls of active or inactive are those of the source. Unless noted, calls follow the shape of the full dose curve.

Legend:
[1] = Nuclear factor erythroid 2-related factor 2/antioxidant responsive element (Nrf2/ARE) small molecule agonists: qHTS cell viability counter screen in human keratinocytes (AID 1919968; active = well fitted curve in the direction sought with a large enough effect in the repeat runs; an effect the other way counts as inactive or inconclusive; also: nearly all actives have a fitted effect of over 55% in size; also: potency is read from the fitted curve at half-maximal effect)
How it was run: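 Seed 1,500 KeratinoSens cells per well, then incubate 5 h at 37 C/5% CO2. Add compounds in DMSO and incubate 23 h. Add CellTiter-Fluor, wait 1 h and read fluorescence.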

[2] = Nuclear factor erythroid 2-related factor 2/antioxidant responsive element (Nrf2/ARE) small molecule agonists: luciferase reporter gene qHTS assay in human keratinocytes (AID 1919969); also: nearly all actives have a fitted effect of over 35% in size; also: potency is read from the fitted curve at half-maximal effect
[3] = biological target: KiSS-1 receptor (Homo sapiens) (UniProt Q969F8); experiment: Human kisspeptin (KISS1R) small molecule agonists, calcium flux assay in KISS1R-HEK293 cells (AID 1920064; active = well fitted curve in the direction sought with a large enough effect in the repeat runs; an effect the other way counts as inactive or inconclusive)
KiSS-1 receptor (Homo sapiens), sequence (Q969F8 whole entry, looked up): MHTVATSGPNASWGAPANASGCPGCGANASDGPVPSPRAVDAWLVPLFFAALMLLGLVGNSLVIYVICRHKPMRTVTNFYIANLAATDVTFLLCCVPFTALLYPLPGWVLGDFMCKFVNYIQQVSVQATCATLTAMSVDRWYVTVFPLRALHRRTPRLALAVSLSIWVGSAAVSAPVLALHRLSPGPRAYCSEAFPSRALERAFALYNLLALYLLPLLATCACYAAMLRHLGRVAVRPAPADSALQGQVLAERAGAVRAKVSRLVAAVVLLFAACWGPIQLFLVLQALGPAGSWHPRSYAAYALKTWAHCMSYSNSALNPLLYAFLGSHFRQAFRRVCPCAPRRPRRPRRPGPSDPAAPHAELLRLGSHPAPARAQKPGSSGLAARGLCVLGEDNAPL
How it was run: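 Cells plated and incubated 18 h; dye added, 1 h at 37 C; compounds in DMSO pinned in; signal read at 480/540 nm every second for 3 min. Each compound tested at 15 concentrations in triplicate.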

[4] = G protein-coupled receptor (GPCR) small molecule agonists, calcium flux assay: HEK293 wild type cell line counter screen (AID 1920065)
How it was run: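 Counter-screen of the Tox21 10K library for non-specific calcium release: dye-loaded cells received compounds in DMSO and were monitored by kinetic fluorescence (480/540 nm, 3 min). Fifteen concentrations, run in triplicate.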

[5] = p53 small molecule agonists, cell-based qHTS assay with human liver microsomes (AID 1963577);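 also: p53 response element beta-lactamase reporter cells with liver microsomes plus NADPH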
How it was run: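 HLM-supplemented p53RE-bla reporter assay: 16 h compound exposure at 37 C, microsomes and NADPH each 0.5 mg/mL final, read by fluorescence intensity.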

[6] = p53 small molecule agonists, cell-based qHTS assay with rat liver microsomes (AID 1963578)
How it was run: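 Quantitative HTS of the Tox21 10K library: p53RE-bla cells, rat liver microsomes plus NADPH at 0.5 mg/mL final each, 16 h at 37 C, beta-lactamase fluorescence detection.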

[7] = p53 small molecule agonists, cell-based qHTS assay with human liver microsomes: qHTS cell viability counter screen (AID 1963579); also: nearly all actives have a fitted effect of over 45% in size
How it was run: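 Viability of p53RE-bla cells is measured as CellTiter-Glo luminescence following a 16 h, 37 C incubation with compound, liver microsomes from human donors and NADPH.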

[8] = p53 small molecule agonists, cell-based qHTS assay with rat liver microsomes: qHTS cell viability counter screen (AID 1963580); also: nearly all actives have a fitted effect of over 45% in size; also: potency is read from the fitted curve at half-maximal effect
How it was run: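 Intracellular ATP, by CellTiter-Glo luminescence, defines viability. HCT-116 p53RE-bla cells, 4,000 per well, were compound-treated in the presence of rat liver microsomes and NADPH for 16 h at 37 C.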

[9] = p53 small molecule agonists, cell-based qHTS assay: qHTS cell viability counter screen (AID 1963581); also: nearly all actives have a fitted effect of over 45% in size; also: potency is read from the fitted curve at half-maximal effect
How it was run: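 Cells: HCT-116 with p53 response element-driven beta-lactamase. Treatment: 16 h, 37 C, compounds in DMSO. Read: CellTiter-Glo luminescence after 30 min RT.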

[10] = p53 small molecule agonists, cell-based qHTS assay (AID 1963582; active = well fitted activation curve with a large enough effect in the signal ratio in the repeat runs, not every such curve was filed as active; the % refers to the signal ratio)
How it was run: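 Quantitative HTS in p53RE-bla cells: after a 5 h settling period, compounds delivered in DMSO were left on cells for 16 h at 37 C, and reporter induction was measured as fluorescence following 2 h substrate loading.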

[11] = biological target: 5-hydroxytryptamine receptor 2A (Homo sapiens) (UniProt P28223); experiment: 5-hydroxytryptamine receptor 2A (HTR2A) small molecule agonists, cell-based qHTS assay (AID 1963587); also: nearly all actives have a fitted effect of over 30% in size; also: potency is read from the fitted curve at half-maximal effect
5-hydroxytryptamine receptor 2A (Homo sapiens), sequence (P28223 whole entry, looked up): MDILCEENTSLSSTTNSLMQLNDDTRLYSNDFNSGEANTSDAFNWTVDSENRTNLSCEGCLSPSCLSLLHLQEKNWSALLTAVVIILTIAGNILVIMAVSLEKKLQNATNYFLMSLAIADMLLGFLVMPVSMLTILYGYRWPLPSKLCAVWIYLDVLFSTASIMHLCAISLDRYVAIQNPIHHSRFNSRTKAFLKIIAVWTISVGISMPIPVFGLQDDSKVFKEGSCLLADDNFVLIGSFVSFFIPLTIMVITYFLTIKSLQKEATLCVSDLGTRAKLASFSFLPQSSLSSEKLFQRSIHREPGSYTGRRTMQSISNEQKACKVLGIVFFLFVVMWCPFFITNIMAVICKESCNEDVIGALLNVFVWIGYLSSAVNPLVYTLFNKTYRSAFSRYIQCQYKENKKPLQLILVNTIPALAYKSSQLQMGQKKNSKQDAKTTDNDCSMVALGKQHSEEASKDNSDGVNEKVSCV
How it was run: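 Kinetic calcium-flux fluorescence (2 min, 1 sec intervals) after compound addition in agonist mode. HTR2A-CHO cells were cultured 18 h, then dye-loaded 1 h at 37 C.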

[12] = biological target: Muscarinic acetylcholine receptor M1 (Homo sapiens) (UniProt P11229); experiment: Cholinergic receptor muscarinic 1 (CHRM1) small molecule antagonists, cell-based qHTS assay (AID 1963588); also: nearly all actives have a fitted effect of over 40% in size
Muscarinic acetylcholine receptor M1 (Homo sapiens), sequence (P11229 whole entry, looked up): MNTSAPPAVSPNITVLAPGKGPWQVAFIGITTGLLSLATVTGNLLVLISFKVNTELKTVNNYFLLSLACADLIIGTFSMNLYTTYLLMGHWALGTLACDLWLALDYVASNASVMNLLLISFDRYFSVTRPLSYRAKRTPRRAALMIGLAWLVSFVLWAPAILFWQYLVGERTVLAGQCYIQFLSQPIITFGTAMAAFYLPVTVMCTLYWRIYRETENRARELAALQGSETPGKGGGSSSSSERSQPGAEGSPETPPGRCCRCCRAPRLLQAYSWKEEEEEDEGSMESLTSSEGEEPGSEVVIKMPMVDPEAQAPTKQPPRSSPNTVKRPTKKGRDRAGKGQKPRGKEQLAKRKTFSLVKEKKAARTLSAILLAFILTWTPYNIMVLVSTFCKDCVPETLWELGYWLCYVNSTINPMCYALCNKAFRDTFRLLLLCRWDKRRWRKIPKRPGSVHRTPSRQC
How it was run: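 CHRM1-CHO calcium-flux assay, antagonist mode. Cells were seeded 18 h, dye-loaded 1 h at 37 C and given compound for 5 min at RT, then acetylcholine was added at 50nM. FDSS fluorescence was read 3 min; 15 concentrations, three runs.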

[13] = biological target: Muscarinic acetylcholine receptor M1 (Homo sapiens) (UniProt P11229); experiment: Cholinergic receptor muscarinic 1 (CHRM1) small molecule agonists, cell-based qHTS assay (AID 1963589); also: nearly all actives have a fitted effect of over 35% in size
How it was run: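 Agonist-mode qHTS in CHO cells stably carrying human muscarinic M1. Intracellular calcium is tracked by fluorescence every second after compound transfer; each compound runs at 15 concentrations in three independent runs.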

[14] = cAMP Responsive Elements (CRE) small molecule antagonists, cell-based qHTS assay (AID 1963591; active = well fitted inhibition curve with a large enough effect in the signal ratio in the repeat runs, not every such curve was filed as active; the % refers to the signal ratio)
How it was run: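 Antagonist mode: test compounds are co-incubated with the adenylyl cyclase activator NKH477 (0.25 uM final) on CRE-bla HEK293T cells for 3 h at 37 °C, followed by LiveBLAzer substrate loading.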

[15] = biological target: D(2) dopamine receptor (Homo sapiens) (UniProt P14416); experiment: Dopamine D2 receptor (DRD2) small molecule agonists, cell-based qHTS assay (AID 1963594); also: nearly all actives have a fitted effect of over 35% in size
D(2) dopamine receptor (Homo sapiens), sequence (P14416 whole entry, looked up): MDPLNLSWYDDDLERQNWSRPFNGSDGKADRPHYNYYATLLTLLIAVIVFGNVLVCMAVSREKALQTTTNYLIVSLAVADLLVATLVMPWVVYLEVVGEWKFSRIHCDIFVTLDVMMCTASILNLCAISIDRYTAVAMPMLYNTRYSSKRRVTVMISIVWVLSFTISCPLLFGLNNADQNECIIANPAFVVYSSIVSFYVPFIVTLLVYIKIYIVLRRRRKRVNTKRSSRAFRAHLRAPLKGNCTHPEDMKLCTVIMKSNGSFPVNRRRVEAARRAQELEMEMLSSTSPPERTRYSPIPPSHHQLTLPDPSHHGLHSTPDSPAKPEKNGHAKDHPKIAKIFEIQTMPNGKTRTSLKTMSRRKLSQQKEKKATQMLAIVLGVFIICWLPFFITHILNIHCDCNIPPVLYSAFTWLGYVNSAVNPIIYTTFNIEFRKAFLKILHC
How it was run: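 cAMP accumulation in DRD2-HEK293 cells measured by HTRF after 1 h detection; compounds added 10 min before NKH477 (200nM […]) forskolin-analogue stimulation, 30 min at room temperature, with Ro20-1724 present at 0.1 mM final.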

[16] = biological target: 5-hydroxytryptamine receptor 2A (Homo sapiens) (UniProt P28223); experiment: 5-hydroxytryptamine receptor 2A (HTR2A) small molecule antagonists, cell-based qHTS assay (AID 1963586); also: nearly all actives have a fitted effect of over 45% in size
How it was run: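 Antagonist-mode intracellular calcium assay: DOI (4 nM) added after 5 min compound pre-incubation at room temperature to dye-loaded HTR2A-CHO cells. Fluorescence followed for 3 min, sampled every second.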

[17] = biological target: Beta-2 adrenergic receptor (Homo sapiens) (UniProt P07550); experiment: Adrenergic beta2 receptor (ADRB2) small molecule antagonists, cell-based qHTS assay (AID 1963592); also: nearly all actives have a fitted effect of over 50% in size; also: potency is read from the fitted curve at half-maximal effect
Beta-2 adrenergic receptor (Homo sapiens), sequence (P07550 whole entry, looked up): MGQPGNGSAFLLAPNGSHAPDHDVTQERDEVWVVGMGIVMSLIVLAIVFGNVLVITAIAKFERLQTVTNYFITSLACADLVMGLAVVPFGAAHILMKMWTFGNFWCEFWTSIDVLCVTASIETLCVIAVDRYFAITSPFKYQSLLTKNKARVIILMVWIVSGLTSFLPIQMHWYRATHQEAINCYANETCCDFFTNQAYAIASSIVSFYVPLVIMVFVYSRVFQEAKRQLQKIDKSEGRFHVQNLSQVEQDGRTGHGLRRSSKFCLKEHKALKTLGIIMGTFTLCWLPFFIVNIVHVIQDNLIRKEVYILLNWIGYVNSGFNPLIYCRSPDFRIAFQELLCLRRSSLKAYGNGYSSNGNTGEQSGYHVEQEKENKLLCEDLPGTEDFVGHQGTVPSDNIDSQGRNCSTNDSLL
How it was run: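 Cells (CHO, stable ADRB2 overexpression) incubated 18-20hr at 37C; compounds added from DMSO; agonist mix (1nM isoproterenol, 100uM IBMX, 25uM Ro-20-1724) added; 0.5hr RT; d2-cAMP and anti-cAMP-cryptate added; 1hr RT; 665/615 nm read.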

[18] = biological target: D(2) dopamine receptor (Homo sapiens) (UniProt P14416); experiment: Dopamine D2 receptor (DRD2) small molecule antagonists, cell-based qHTS assay (AID 1963595; active = well fitted inhibition curve with a large enough effect in the signal ratio in the repeat runs, with a control signal flat; the % refers to the signal ratio; also: potency is read from the fitted curve at half-maximal effect)
How it was run: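 HEK293 cells stably expressing DRD2 were preincubated with 0.1 mM Ro20-1724, then with compound for 10 min at room temperature. Cells were stimulated with 200 nM NKH477 plus 12 nM quinpirole for 30 min, and cAMP was read by HTRF.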

[19] = cAMP Responsive Elements (CRE) small molecule agonists, cell-based qHTS assay (AID 1963590)
How it was run: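 Agonist mode qHTS in CRE-bla HEK 293T cells: compounds dosed from DMSO for 3 h at 37 C/5% CO2, followed by LiveBLAzer B/G FRET substrate for 2 h at room temperature.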
% is scaled to controls: 0 for no effect and ±100 for the full control effect.

C[C@H](N)[C@H](O)c1ccc(O)c(O)c1
inactive: Potency [1] | Potency [2] | Potency [3] | Potency [4] | Potency [5] | Potency [6] | Potency [7] | Potency [8] | Potency [9] | Potency [10] | Potency [11] | Potency [12] | Potency [13] | Potency [14] | Potency [15]

c1ccc(C2CC2)c(OCC2=NCCN2)c1
inactive: Potency [1] | Potency [2] | Potency [3] | Potency [4] | Potency [6] | Potency [7] | Potency [8] | Potency [9] | Potency [10] | Potency [16] | Potency [12] | Potency [13] | Potency [17] | Potency [15]
active: Potency [18] 8.41 µM

COC1=CC(=O)O[C@@H](/C=C/c2ccc3c(c2)OCO3)C1
inactive: Potency [1] | Potency [2] | Potency [3] | Potency [4] | Potency [5] | Potency [6] | Potency [7] | Potency [8] | Potency [9] | Potency [11] | Potency [12] | Potency [13] | Potency [17] | Potency [15] | Potency [18]

CC(=O)Nc1cc([As](=O)(O)O)ccc1O
inactive: Potency [1] | Potency [2] | Potency [3] | Potency [4] | Potency [5] | Potency [6] | Potency [8] | Potency [9] | Potency [10] | Potency [11] | Potency [12] | Potency [13] | Potency [19] | Potency [17] | Potency [18]

Cc1cccc(Cc2cnc[nH]2)c1C
inactive: Potency [1] | Potency [2] | Potency [3] | Potency [4] | Potency [5] | Potency [6] | Potency [7] | Potency [8] | Potency [9] | Potency [16] | Potency [11] | Potency [12] | Potency [13] | Potency [17] | Potency [15] | Potency [18]

CCC[CH2][Sn]([CH2]CCC)([CH2]CCC)[O][Sn]([CH2]CCC)([CH2]CCC)[CH2]CCC
active: Potency [1] 0.533 µM | Potency [2] 0.533 µM | Potency [8] 1 µM | Potency [17] 1.68 µM | Potency [18] 2.12 µM
inactive: activation [3] 9.21% [at 6.97 µM] | activation [4] 2.41% [at 5.23 µM] | activation [5] -15.1% [at 5.99 µM] | activation [6] -3.45% [at 5.99 µM] | activity, negative = inhibition [12] 0.927% [at 5.58 µM] | activation [13] 7.77% [at 6.97 µM] | activation [15] 2.93% [at 8.39 µM]

Clc1ccc(C2(Cn3cncn3)CC(Br)CO2)c(Cl)c1 (stereo unspecified)
inactive: Potency [1] | Potency [2] | Potency [3] | Potency [4] | Potency [5] | Potency [6] | Potency [8] | Potency [9] | Potency [10] | Potency [12] | Potency [13] | Potency [14] | Potency [17] | Potency [15]

CC(=O)C(Cl)(Cl)Cl
active: Potency [1] 16.6 µM | Potency [2] 20.9 µM | Potency [9] 24.8 µM
inactive: Potency [3] | Potency [4] | Potency [5] | Potency [6] | Potency [7] | Potency [10] | Potency [11] | Potency [13] | Potency [15] | Potency [18]

NCC1(CC(=O)O)CCCCC1
inactive: Potency [1] | Potency [2] | Potency [3] | Potency [4] | Potency [5] | Potency [6] | Potency [8] | Potency [9] | Potency [10] | Potency [19] | Potency [14] | Potency [17] | Potency [15] | Potency [18]

Cc1nc(N)nc(N)n1
inactive: Potency [1] | Potency [2] | Potency [3] | Potency [4] | Potency [5] | Potency [6] | Potency [7] | Potency [8] | Potency [9] | Potency [10] | Potency [11] | Potency [12] | Potency [13] | Potency [19] | Potency [14] | Potency [17] | Potency [15]

O=[N+]([O-])c1ccc2ccc3cccc4ccc1c2c34
inactive: Potency [1] | Potency [3] | Potency [4] | Potency [5] | Potency [7] | Potency [8] | Potency [9] | Potency [10] | Potency [16] | Potency [11] | Potency [12] | Potency [13] | Potency [19] | Potency [14] | Potency [17] | Potency [15] | Potency [18]
active: Potency [2] 61.1 µM

CC(C)(C)NC[C@H](O)c1ccc(O)cc1Cl
inactive: Potency [1] | Potency [2] | Potency [3] | Potency [4] | Potency [5] | Potency [6] | Potency [7] | Potency [8] | Potency [9] | Potency [10] | Potency [11] | Potency [13] | Potency [14] | Potency [15]
active: Potency [18] 0.0841 µM

CCCCCCCCCCCCCN1CC(C)OC(C)C1 (stereo unspecified)
inactive: Potency [1] | Potency [2] | Potency [3] | Potency [4] | Potency [5] | Potency [6] | Potency [8] | Potency [9] | Potency [10] | Potency [16] | Potency [11] | Potency [13] | Potency [19] | Potency [14] | Potency [15] | Potency [18]

CCN[C@@H](C)Cc1ccccc1
inactive: Potency [1] | Potency [2] | Potency [3] | Potency [4] | Potency [5] | Potency [6] | Potency [7] | Potency [8] | Potency [10] | Potency [16] | Potency [11] | Potency [13] | Potency [19] | Potency [14] | Potency [17] | Potency [15] | Potency [18]

O=C1C=CC(=O)c2ccccc21
active: Potency [1] 15.4 µM | Potency [2] 6.11 µM | Potency [8] 20.4 µM | Potency [11] 21.9 µM
inactive: Potency [3] | Potency [4] | Potency [5] | Potency [6] | Potency [10] | Potency [16] | Potency [17] | Potency [15]

CN=CNc1ccc(C)cc1C
inactive: Potency [1] | Potency [2] | Potency [3] | Potency [4] | Potency [5] | Potency [6] | Potency [7] | Potency [8] | Potency [10] | Potency [16] | Potency [11] | Potency [12] | Potency [13] | Potency [19] | Potency [14] | Potency [17] | Potency [15]
